SMILES strings stand for the structures. Screen size: about 360,000 compounds; about 11,000 (3.1%) were called active. Not shown: some 2% with an inconclusive outcome. Cut-off read from the data, not from the text of the source: active = fluorescence intensity above about 16000; inconclusive = no clear call, values can overlap the other calls; inactive = below that. Many of the other results were omitted from the sample, so actives are more common in it than they were.

The nature of this assay: compound fluorescence in toxin protease inhibitor counterscreen, primary screen, artefact control for toxin protease inhibitor project, biochemical, multiplex microsphere, HTS (AID 624483). To be noted: compound autofluorescence counterscreen, microsphere flow cytometry; hits give high values.
On to `COCCOC(=O)C1=C(C)NC(=O)CC1c1cc2c(cc1Br)OCO2` (centres undefined), for which the fluorescence intensity was 22200 (active). Under `CCCCN(CC)C(=O)CN(C)S(=O)(=O)c1cccc2nsnc12` stands 6470 (inactive); under `CC(=O)NCC(=O)N1CCC(n2nccc2NC(=O)CCCc2ccccc2)CC1`, 6400 (inactive); under `Cc1ccn2c(=O)nc(SCC(=O)NCc3ccc4c(c3)OCO4)nc2c1`, 5730 (inactive). Turning to `C[C@H](NC(=O)CC[C@H]1O[C@@H](n2ccc(=O)[nH]c2=O)[C@H](O)[C@@H]1O)c1cccc2ccccc12`, the fluorescence intensity is 5050 (inactive). For `CC1CC(C)CN(CC(=O)Nc2ccc(S(N)(=O)=O)cc2)C1` (centres undefined), the fluorescence intensity is 4900 (inactive). The figure for `O=S(=O)(NC1CCCCC1N1CCC(O)CC1)c1ccc(Cl)cc1` (centres undefined) is 38100 (active); for `CCOC1=C2CN(S(=O)(=O)c3ccc(C)cc3)[C@H](c3cccs3)C[C@H]2[C@H]2C(=O)N(c3ccccc3)C(=O)[C@H]2C1` it is 6240 (inactive); for `CCOC(=O)CSc1nc2c(sc(=S)n2CCc2ccccc2)c(=O)n1Cc1ccco1` it is 16400 (active).

`Cc1cccc(N(CC(=O)N2CCOCC2)S(C)(=O)=O)c1`: the fluorescence intensity was 8740 (inactive).

Turning to `Cc1ccc(C(=O)OCC(=O)NCc2ccc3c(c2)OCO3)s1`, the fluorescence intensity was 3100 (inactive). Under `COc1cc(NC(=O)c2ccc(CNc3c(N4CCCC4)c(=O)c3=O)cc2)cc(OC)c1OC` stands 4980 (inactive). For the molecule `Cc1ccc(-n2c(O)c(C=NCC3CCCO3)c(=O)[nH]c2=O)c(C)c1` (centres undefined), the fluorescence intensity was 6540 (inactive).

Regarding `CC(C)C[C@@H]1COc2cc(N3CCC[C@@H]3CO)ccc2S(=O)(=O)N1`, the fluorescence intensity is 6270 (inactive). Turning to `O=C(c1ccc2c(c1)N(Cc1ccc(F)cc1)C(=O)CS2)N1CCOCC1`, the fluorescence intensity was 23800 (active). The figure for `COc1ccc(C2/C=C\CN(S(=O)(=O)c3cccs3)CC(=O)N2Cc2ccc(F)cc2)cc1` (centres undefined) is 3100 (inactive). For the molecule `C/C(=N/NC(=O)c1ccn(C)n1)c1ccncc1`, the fluorescence intensity is 4250 (inactive). The figure for `COC(=O)[C@@]1(Cc2ccc(F)cc2)[C@H]2c3cc(C(=O)N4CCCC4)n(Cc4ccc(OC(F)(F)F)cc4)c3C[C@H]2CN1C(=O)c1ccccc1` is 4360 (inactive); for `O=C(CCCn1c(SCC(=O)c2ccccc2)nc2ccccc2c1=O)NCC1CCCO1` (centres undefined) it is 23800 (active); for `NC(=O)CSC1=Nc2ccccc2C2=NC(CCC(=O)NCc3ccc(F)cc3)C(=O)N12` (centres undefined) it is 3100 (inactive). On to `CC1CCN(S(=O)(=O)c2ccc(S(=O)(=O)NCc3ccco3)cc2)CC1`, for which the fluorescence intensity is 6420 (inactive).

In the case of `COC(=O)[C@]12CCCCC=C1N(CCC1=CCCCC1)C(=O)[C@H](CC(=O)NCC1CCCCC1)C2`, the fluorescence intensity was 4280 (inactive). Under `CCOC(=O)c1cnc(-n2nc(C)cc2C)nc1NNc1cc(C)nc(-c2ccccc2)n1` stands 7400 (inactive); under `CN1OC[C@@H]2CN(C(=O)c3cccc4ccccc34)[C@H](c3ccc(N4CCCCC4)cc3)C[C@@H]21`, 11700 (inactive); under `Cc1ccc(-c2nnc(SCC(=O)N/N=C/c3cccs3)n2-c2ccc(C)cc2)cc1`, 2620 (inactive). Under `N#CC1=C(N)Oc2cc(N)ccc2C1c1ccccc1` (centres undefined) stands 4230 (inactive). Take `CCc1ccccc1NC(=O)CSc1nnc(-c2ccncc2)o1`: the fluorescence intensity is 4930 (inactive). Take `O=C(NNS(=O)(=O)c1ccc(Cl)cc1)C1CCN(Cc2ccccc2)CC1`: the fluorescence intensity was 9590 (inactive). The figure for `COc1cccc(C(=O)Nc2cc3c(cc2Br)OCCCO3)c1` is 7110 (inactive); for `CN(C)C(=O)CSc1n[nH]c(-c2ccco2)n1` it is 2630 (inactive); for `O=C(Nc1ccc(C(=O)N2CCOCC2)cc1)Nc1cccc(C(F)(F)F)c1` it is 6040 (inactive). Consider `CCc1nc2ccc(C(=O)N(C)CCN(C)C)cn2c1N(CC)CCOC`, for which the fluorescence intensity is 3650 (inactive). The figure for `CC(Oc1ccc2c(-c3ccccc3)cc(=O)oc2c1)C(=O)NC(Cc1c[nH]c2ccccc12)C(=O)O` (centres undefined) is 3610 (inactive); for `COC(=O)c1ccc(COC(=O)c2c(C)nn(Cc3ccccc3Cl)c2Cl)o1` it is 10900 (inactive).

Regarding `Cc1ccc(OCCCC(=O)Nc2ccc(S(=O)(=O)Nc3cc(C)nc(C)n3)cc2)cc1`, the fluorescence intensity was 5510 (inactive). Turning to `O=C(c1cc(C2CCCCN2S(=O)(=O)c2ccccc2)on1)N1CCOCC1` (centres undefined), the fluorescence intensity was 3020 (inactive). The figure for `O=c1c2ccccc2oc2nc3n(c(=O)c12)CCCS3` is 10300 (inactive). Under `CCOc1ccc(Cl)cc1-c1cc(C(=O)NCc2cccs2)[nH]n1` stands 3900 (inactive); under `Cn1c(=O)cc(OCC(=O)N2CCN(c3ccccc3F)CC2)c2ccccc21`, 2380 (inactive); under `O=C(CSC1=Nc2ccccc2C2=NC(c3ccccc3)C(=O)N12)NCC1CCCO1` (centres undefined), 2380 (inactive).

Turning to `NCCCNC(=S)NCCCN(Cc1ccc(Cl)cc1)c1ccc(Br)cn1`, the fluorescence intensity was 3820 (inactive).

For `O=c1[nH]c(=O)n(CCc2ccc(F)cc2)c(O)c1/C=N/N1CCCCC1`, the fluorescence intensity was 3680 (inactive). Under `CC1(C(=O)NS(=O)(=O)C2CC2)CCCN(C(=O)CSc2ccccc2)C1` (centres undefined) stands 3670 (inactive); under `Cc1ccc(C(=O)CSc2nc3ccccc3c(=O)n2N)o1`, 19100 (active). On to `CC(=NC1CCN(Cc2ccccc2)CC1)c1c(O)[nH]c(=O)[nH]c1=O`, for which the fluorescence intensity is 22800 (active). With `CCN(CC)C(=O)CSc1ncnc2c1cnn2-c1ccccc1`, the fluorescence intensity was 3150 (inactive).

Turning to `Cc1ccc(-c2csc(SCC(=O)Nc3cc(C)on3)n2)cc1`, the fluorescence intensity is 17800 (active). Under `COc1cccc(NC(=O)N2CCCC2C(=O)NC2CCCCC2)c1` (centres undefined) stands 6160 (inactive); under `O=S(=O)(NCCc1ccncc1)c1ccccc1`, 3020 (inactive). With `CCN(CC)CCNC(=O)c1ccc(NC(=O)c2cc(-c3ccncc3)nc3ccccc23)cc1`, the fluorescence intensity was 5900 (inactive).

For `CC(C)CNC(=S)NNC(=O)c1nn(C)cc1Cl`, the fluorescence intensity is 8820 (inactive). Turning to `O=C(COC(=O)Cc1ccccc1F)NNC(=O)c1ccc(Cl)cc1`, the fluorescence intensity is 5990 (inactive). The figure for `Cn1cnc(S(=O)(=O)Nc2ccc3c(c2)OCCO3)c1` is 3290 (inactive); for `O=C(Nc1cccc(C(=O)N2CCCC2)c1)c1ccccc1` it is 23500 (active); for `CC(=O)Nc1ccc(SCC(=O)Nc2ccccc2Oc2ccccc2)cc1` it is 2020 (inactive). Under `Cc1ccc(S(=O)(=O)N(CC(=O)N2CCc3ccccc3C2)c2cccc(Cl)c2)cc1` stands 2460 (inactive). Regarding `Cc1ccc(N(Cc2cc(=O)[nH]c3ccccc23)C(=O)CCl)cc1`, the fluorescence intensity was 3750 (inactive). Under `CCCCN(C=O)c1c(CC)nc2c(OCc3ccccc3C(=O)OC)cccn12` stands 4040 (inactive); under `CN(Cc1nc2ccccc2c(=O)[nH]1)Cc1cc(=O)oc2ccc3ccccc3c12`, 10600 (inactive). The figure for `CCc1nc2c(OCc3ccc(Cl)cc3Cl)cccn2c1N(C)C(=O)C(C)C` is 4460 (inactive).

As to `O=c1oc2ccccc2c(=O)c2ccccc12`, the fluorescence intensity was 3730 (inactive). As for `CCc1nc2ccc(C(=O)Nc3ccc(OC)c(OC)c3)cn2c1N(C)C(=O)c1cccc(OC)c1`, the fluorescence intensity is 3840 (inactive). `O=C1CCC(=O)N1CCC(=O)N(C(=O)NC1CCCCC1)C1CCCCC1`: the fluorescence intensity was 3950 (inactive).

Consider `CC(=O)Nc1ccc(NC(=O)c2ccc3c(c2)C(=O)N(c2ccccc2C)C3=O)cc1`, for which the fluorescence intensity is 3300 (inactive). Under `CCN(CC)C(=O)c1sc2nc(-c3ccccc3)ccc2c1N` stands 4300 (inactive). As for `CC12CCC(C(=O)N(CCC#N)CCC#N)(CC1=O)C2(C)C` (centres undefined), the fluorescence intensity is 20400 (active).

For `CN[C@H]1C[C@H]2c3cc(Oc4ccccc4C)ccc3CCN2C(=O)[C@H]1[C@H](C)O`, the fluorescence intensity is 5280 (inactive).

For the molecule `COc1ccc(Cl)cc1NC(=O)CN(C)C(=O)CNC(=O)C12CC3CC(CC(C3)C1)C2`, the fluorescence intensity was 22500 (active). Under `CCS(=O)(=O)c1ccc2oc(SCC(=O)N3c4ccccc4CC3C)nc2c1` (centres undefined) stands 8960 (inactive); under `COc1cccc(C(=O)NNC(=O)/C=C/c2ccccc2)c1`, 6790 (inactive); under `CC(C)(C)c1ccc(CN2C(=O)CN=C(c3ccccc3)c3ccccc32)cc1`, 16300 (active). Under `CC(C)(C(=O)N1CCC1(C)C(=O)NS(=O)(=O)c1ccc(Br)cc1)c1ccccc1` (centres undefined) stands 3370 (inactive). The figure for `O=C(Nc1cccc2ccccc12)c1[nH]c(-c2ccccc2)c2c1C(=O)N(C1CC1)C2=O` is 5310 (inactive); for `Cc1ccc(C(=O)O)c(NC=O)c1OCc1ccccc1` it is 4160 (inactive); for `Cc1cc(C)cc(NC(=O)CN2C(=O)c3ccccc3C2=O)c1` it is 4110 (inactive). With `Cc1cccc(NC(=S)N2CCC(O)CC2)c1C`, the fluorescence intensity is 4400 (inactive).

For `O=C(CCn1c(=S)[nH]c2ccccc2c1=O)NCCCN1CCCC1=O`, the fluorescence intensity is 22700 (active).

On to `CSc1cccc(NC(=S)N(C(C)C)C(C)c2ccccn2)c1` (centres undefined), for which the fluorescence intensity is 3430 (inactive).

As to `CCCCC(=O)Nc1ccc(C(=O)NCCCn2ccnc2)cc1`, the fluorescence intensity is 10500 (inactive). In the case of `Cc1ccc2[nH]c3c(=O)n(CC(=O)NCCc4ccc(Cl)cc4)ncc3c2c1`, the fluorescence intensity was 5710 (inactive). In the case of `Cn1c(=O)cc(OCCCC(=O)N2CCN(c3ccccn3)CC2)c2ccccc21`, the fluorescence intensity is 19100 (active). Under `CC(C)COc1ccc(C(=O)NNC(=O)CCC(=O)c2cccs2)cc1` stands 4110 (inactive); under `CCN(CC)C(=O)CSC1c2ccccc2C(=O)N1c1ccccc1` (centres undefined), 23100 (active); under `COc1cccc(-c2nc3nc(C)cc(C)n3c2NC2CCCCC2)c1`, 7480 (inactive). With `COc1ccc(OC)c(NC(=O)Cc2cccs2)c1`, the fluorescence intensity was 3820 (inactive). Consider `CCn1c(O)c(N=NC(=O)c2cccc(S(=O)(=O)N3CCCCC3)c2)c2ccccc21`, for which the fluorescence intensity is 2120 (inactive).

Consider `O=C(Nc1ccc2c(c1)CCC2)c1ccc(Br)s1`, for which the fluorescence intensity was 4300 (inactive).

Regarding `Cc1ccc(S(=O)(=O)NC2CCCCCC2)cc1`, the fluorescence intensity was 3430 (inactive). With `Cc1cc(N2CCN(S(=O)(=O)c3ccc(C)c(C)c3)CC2)c2ccccc2n1`, the fluorescence intensity was 23300 (active). The figure for `CC(=O)Nc1ccc(NC(=O)CSc2nnc(COc3ccccc3C)n2CC2CCCO2)cc1` (centres undefined) is 3370 (inactive); for `Nc1nnc(SCC(=O)Nc2ccc3nc(SCC(=O)Nc4ccccc4)sc3c2)s1` it is 2450 (inactive).

As for `NC(=O)CSc1nnc(NC(=O)c2ccc(Br)o2)s1`, the fluorescence intensity was 5930 (inactive). Turning to `CCn1ncc(C2=NOC(C(=O)Nc3ccccc3C(=O)OC)C2)c1C` (centres undefined), the fluorescence intensity is 21900 (active).

On to `O=C(/C=C/NNC(=O)c1cccc(Br)c1)c1ccccc1`, for which the fluorescence intensity is 3590 (inactive).
